We go through 27 molecules from ChEMBL document CHEMBL4513216, “Probing the Open Global Health Chemical Diversity Library for Multistage-Active Starting Points for Next-Generation Antimalarials” (ACS Infect Dis, 2020).

The structures appear in SMILES notation. The whole screen tested about 68,000 compounds, of which about 2,700 (4%) showed an effect of 50% or more. The sample holds strong results, similar compounds and a random draw of the others, so the mix is not that of the screen.

For this assay, the system named is Plasmodium berghei. As to the kind of experiment: Screen against P. berghei liver stage (PbLuc), transformed with Luciferase, at 2uM. The class given is functional, HepG2. The conditions noted are these: tested at 2 uM.
Consider `CCOC(=O)CCNC(=O)c1cc(Cl)cc2cccnc12`, for which the INHIBITION is recorded as -14.21%. `Cc1nc(C(=O)N2CCCC(c3nc(C(C)C)cs3)C2)c[nH]1` (configuration not stated): the INHIBITION was 77.56%.

For the molecule `CS(=O)(=O)CCC(=O)N(CCc1cccc(F)c1)C1CC1`, the INHIBITION is 29.22%. As to `CC(c1ccco1)N(C(=O)NCc1ccon1)C1CC1` (configuration not stated), the INHIBITION is on record as 1.88%. With `Cc1ccc(Oc2cc(F)ccc2O[C@@H]2CCC[C@@H](N)[C@H]2O)cc1` the figure was 6.13%. With `COc1cc(-c2n[nH]c(CC#N)n2)cc(OC)c1OC` the figure was 16.72%. With `CN(C)Cc1ccc(C2CCCCN2C(=O)c2cccnn2)cc1` (configuration not stated) the figure was -9.15%; with `CN(Cc1cccnc1)C(=O)NC1CCN(Cc2ccccn2)CC1`, -37.28%.

Turning to `CC(OCC1CC1)C(=O)Nc1cccc(C(=O)Nc2ccccn2)c1` (configuration not stated), the INHIBITION is reported as -5.74%. With `N#Cc1c(F)cccc1Nc1cnn(CC(N)=O)c1` the figure was -58.5%; with `Cc1cc(CNC(=O)CC2CN(C(=O)OC(C)(C)C)C2)ccc1F`, 21.97%; with `COc1ccc(-c2cnc(N(C)C)nc2C2CNCCO2)cc1` (configuration not stated), 38.42%.

For `Cc1ocnc1C(=O)N1CCCC1c1ccc(C(=O)N2CCSCC2)s1` (configuration not stated), the INHIBITION is reported as 9.31%. On to `O=c1n(Cc2ncccn2)nc(C2CCNCC2)n1-c1ccccc1`, for which the INHIBITION came out at -0.59%. As to `COCCCN1CC2(CCC1=O)CCN(Cc1cc(C(C)C)no1)CC2`, the INHIBITION is reported as 50.86%.

Consider `Cc1occc1C(=O)N1CCC2(CCCN(Cc3nccs3)C2)C1` (configuration not stated), for which the INHIBITION was 50.61%. With `CCn1nnc2c1C(COCCN(C)C)CN(S(=O)(=O)CC)C2` (configuration not stated) the figure was 29.19%. Consider `CC(C)CC(=O)N1CCCC1c1cc(CO)[nH]n1` (configuration not stated), for which the INHIBITION is 31.92%. For the molecule `COc1ccc(C)cc1CN1CCOC(Cn2nc(C)nc2C)C1` (configuration not stated), the INHIBITION is given as 60.09%. Take `CCCn1nc2c(cc1=O)CN(Cc1nc(C)c(C)o1)CC2`: the INHIBITION came out at 44.43%.

As to `CCN1C[C@H]2[C@@H](C1)N(C(=O)Cc1ccsc1)CC[C@H]2OC`, the INHIBITION amounted to 48.52%. Regarding `CCS(=O)(=O)N1C[C@@H](c2nnc(C)o2)C[C@H]2OCC[C@H]21`, the INHIBITION is 11.87%. For `O=C(NCc1cccnc1)[C@H]1C[C@@H]2CCN(c3ccncn3)C[C@H]2O1` the value was 23.53%; for `COCc1cc(CC2(NC3CCCCC3)COC2)no1`, -9.98%.

For the molecule `CN(C)CC(=O)N1CCC2(CC1)COCCN(Cc1ccncc1)C2`, the INHIBITION was found to be 32.66%. In the case of `Cc1ccsc1-c1nccn1CCS(C)(=O)=O`, the INHIBITION amounted to 38.1%. For `CCN1CCc2[nH]cnc2C12CCN(c1ccc(Cl)c(C(=O)O)n1)CC2` the value was -3.87%.
